In PubChem BioAssay AID1159580 (chemical genetic matrix, 2015):
Screen size: about 5,500 compounds; about 2,000 (36%) were called active. Not shown: some 18% with an inconclusive outcome. Rule as the data show it: active = normalized growth mostly below about 0.91 (no sharp cut-off); inconclusive = no clear call, values can overlap the other calls; inactive = mostly above about 0.92. The list shows a part of the results.

Assay: chemical genetic growth profiling, strain panel (AID 1159580);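 also: tested at 20 µM; growth read once vehicle control cultures reached saturation at 30 °C; 1 = growth at the plate median or of vehicle wells; lower values mean less growth of the strain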
Conditions: S. cerevisiae deletion strains, growth OD
[1] = locus YAL013W, strain DEP1, hits give low values
[2] = locus YAL040C, strain CLN3, hits give low values
[3] = locus YCL061C, strain MRC1 (second series), hits give low values
[4] = locus YDR150W, strain NUM1, hits give low values
[5] = locus YDR363W, strain ESC2, hits give low values
[6] = locus YER002W, strain NOP16, hits give low values
[7] = locus YGR078C, strain PAC10, hits give low values
[8] = locus YJR075W, strain HOC1, hits give low values
[9] = locus YMR307W, strain GAS1, hits give low values
[10] = locus YNL153C, strain GIM3, hits give low values
[11] = locus YNL175C, strain NOP13, hits give low values
[12] = locus YNL197C, strain WHI3, hits give low values
[13] = locus YNL224C, strain SQS1, hits give low values
[14] = locus YOR083W, strain WHI5 (second series), hits give low values
[15] = locus YPL055C, strain LGE1, hits give low values
[16] = locus YPL241C, strain CIN2, hits give low values
[17] = locus YGR229C, strain SMI1, hits give low values
[18] = locus YMR263W, strain SAP30, hits give low values
[19] = locus YNL322C, strain KRE1, hits give low values
[20] = locus YAR019C, strain CDC15, hits give low values
[21] = locus YBL105C, strain PKC1, hits give low values
[22] = locus YBR135W, strain CKS1, hits give low values
[23] = locus YBR136W, strain MEC1, hits give low values
[24] = locus YBR160W, strain CDC28, hits give low values
[25] = locus YDL017W, strain CDC7, hits give low values
[26] = locus YDL028C, strain MPS1, hits give low values
[27] = locus YDL101C, strain DUN1, hits give low values
[28] = locus YDL108W, strain KIN28, hits give low values
[29] = locus YDL132W, strain cdc53, hits give low values
[30] = locus YDL214C, strain PRR2, hits give low values
[31] = locus YDR052C, strain DBF4, hits give low values
[32] = locus YDR054C, strain cdc34, hits give low values
[33] = locus YDR226W, strain ADK1, hits give low values
[34] = locus YDR477W, strain SNF1, hits give low values
[35] = locus YER123W, strain YCK3, hits give low values
[36] = locus YER133W, strain GLC7, hits give low values
[37] = locus YFL009W, strain cdc4, hits give low values
[38] = locus YFL029C, strain CAK1, hits give low values
[39] = locus YFR003C, strain YPI1, hits give low values
[40] = locus YFR019W, strain FAB1, hits give low values
[41] = locus YFR028C, strain CDC14, hits give low values
[42] = locus YGR040W, strain KSS1, hits give low values
[43] = locus YGR052W, strain FMP48, hits give low values
[44] = locus YGR092W, strain DBF2, hits give low values
[45] = locus YHR030C, strain SLT2, hits give low values
[46] = locus YHR079C, strain IRE1, hits give low values
[47] = locus YHR082C, strain KSP1, hits give low values
[48] = locus YHR205W, strain SCH9, hits give low values
[49] = locus YIL147C, strain SLN1, hits give low values
[50] = locus YJL095W, strain BCK1, hits give low values
[51] = locus YJL128C, strain PBS2, hits give low values
[52] = locus YJL157C, strain FAR1, hits give low values
[53] = locus YJR016C, strain ILV3, hits give low values
[54] = locus YJR066W, strain TOR1 (second series), hits give low values
[55] = locus YJR066W, strain TOR1, hits give low values
[56] = locus YKL048C, strain ELM1, hits give low values
[57] = locus YKL067W, strain YNK1, hits give low values
[58] = locus YKL101W, strain HSL1, hits give low values
[59] = locus YKL193C, strain SDS22, hits give low values
[60] = locus YKL203C, strain TOR2, hits give low values
[61] = locus YLR113W, strain HOG1, hits give low values
[62] = locus YLR133W, strain CKI1, hits give low values
[63] = locus YLR403W, strain SFP1, hits give low values
[64] = locus YML070W, strain DAK1, hits give low values
[65] = locus YMR001C, strain CDC5, hits give low values
[66] = locus YMR205C, strain PFK2 (second series), hits give low values
[67] = locus YMR277W, strain FCP1, hits give low values
[68] = locus YNL006W, strain LST8, hits give low values
[69] = locus YNL020C, strain ARK1, hits give low values
[70] = locus YNL161W, strain CBK1, hits give low values
[71] = locus YNL183C, strain NPR1, hits give low values
[72] = locus YNL207W, strain RIO2, hits give low values
[73] = locus YNL222W, strain SSU72, hits give low values
[74] = locus YNL307C, strain MCK1 (second series), hits give low values
[75] = locus YOL078W, strain AVO1, hits give low values
[76] = locus YOR061W, strain CKA2, hits give low values
[77] = locus YOR119C, strain RIO1, hits give low values
[78] = locus YOR231W, strain MKK1, hits give low values
[79] = locus YOR329C, strain SCD5, hits give low values
[80] = locus YPL031C, strain PHO85, hits give low values
[81] = locus YPL153C, strain RAD53, hits give low values
[82] = locus YPL204W, strain HRR25, hits give low values
[83] = locus YPL209C, strain IPL1, hits give low values
[84] = locus YPL256C, strain CLN2, hits give low values
[85] = locus YPR025C, strain CCL1, hits give low values
[86] = locus YPR106W, strain ISR1, hits give low values
[87] = locus YPR111W, strain DBF20, hits give low values
[88] = strain NNK1, hits give low values
[89] = strain TSCII, hits give low values

Measured: normalized growth

CCCn1cnc2c1c(=O)n(CCCCC(C)=O)c(=O)n2C
inactive: [1] 1.01 | [2] 0.997 | [3] 1.01 | [4] 1.01 | [5] 0.961 | [6] 1.02 | [7] 1.01 | [8] 1.02 | [9] 1.01 | [10] 1.04 | [11] 1.01 | [12] 0.996 | [13] 1.01 | [14] 1.01 | [15] 1.02 | [16] 1.01

COC[C@H]1OC(=O)c2coc3c2[C@@]1(C)C1=C(C3=O)C2CCC(=O)[C@@]2(C)C[C@H]1OC(C)=O (some centres undefined)
inactive: [7] 0.994 | [11] 1
active: [2] 0.0731 | [3] 0.141 | [4] 0.136 | [5] 0.206 | [6] 0.0648 | [17] 0.0613 | [18] 0.0519 | [9] 0.0665 | locus YNL128W, strain TEP1, hits give low values 0.143 | [10] 0.101 | [12] 0.0727 | [13] 0.0711 | [19] 0.33 | [14] 0.359 | [15] 0.119

CC1SC(c2cccnc2)N(c2ccc(F)cc2F)C1=O (centres undefined)
inactive: [20] 1 | [21] 0.987 | [22] 0.982 | [23] 0.99 | [24] 0.983 | [25] 0.985 | [26] 0.994 | [27] 0.985 | [28] 1 | [29] 0.981 | [30] 1.01 | [31] 0.981 | [32] 0.981 | [33] 0.974 | [34] 0.981 | [35] 0.942 | [36] 0.99 | [37] 0.981 | [38] 0.997 | [39] 0.991 | [40] 0.933 | [41] 0.979 | [42] 0.974 | [43] 0.931 | [44] 0.965 | [45] 1.01 | [46] 0.972 | [47] 0.925 | [48] 1 | [49] 0.992 | [50] 0.946 | [51] 0.988 | [52] 1 | [53] 0.986 | [54] 0.966 | [55] 0.82 | [56] 1 | [57] 1.02 | [58] 1.02 | [59] 0.973 | [60] 0.965 | [61] 0.957 | [62] 1.01 | [63] 0.976 | [64] 1.02 | [65] 0.984 | [66] 1.02 | [67] 0.978 | [68] 0.986 | [69] 1.01 | [70] 0.976 | [71] 0.968 | [72] 0.975 | [73] 0.983 | [74] 1 | [75] 0.976 | locus YOL136C, strain PFK27, hits give low values 1.03 | [76] 0.995 | [77] 0.833 | [78] 0.936 | [79] 0.979 | [80] 0.981 | [81] 0.968 | [82] 0.972 | [83] 0.979 | [84] 0.954 | [85] 0.984 | [86] 1 | [87] 0.998 | [88] 0.992 | [89] 0.985

CC1SC(c2cccnc2)N(c2ccc(Cl)cc2)C1=O (centres undefined)
active: [29] 0.894 | [30] 0.6 | [31] 0.906 | [32] 0.828 | [34] 0.411 | [35] 0.466 | [36] 0.421 | [40] 0.43 | [42] 0.397 | [43] 0.374 | [46] 0.441 | [47] 0.4 | [50] 0.215 | [52] 0.635 | [55] 0.284 | [57] 0.673 | [60] 0.331 | [61] 0.455 | [62] 0.478 | [63] 0.346 | [66] 0.64 | [69] 0.599 | [71] 0.393 | [74] 0.462 | [77] 0.295 | [78] 0.47 | [80] 0.434 | [81] 0.47 | [82] 0.46 | [84] 0.435
inactive: [20] 0.948 | [21] 0.971 | [22] 0.964 | [23] 0.959 | [24] 0.967 | [25] 0.972 | [26] 0.955 | [27] 0.928 | [28] 0.951 | [33] 0.932 | [37] 0.931 | [38] 0.926 | [39] 0.972 | [41] 0.945 | [44] 0.904 | [45] 0.871 | [48] 0.725 | [49] 0.952 | [51] 0.987 | [53] 0.926 | [54] 0.704 | [56] 0.922 | [58] 0.779 | [59] 0.947 | [64] 0.694 | [65] 0.936 | [67] 0.969 | [68] 0.967 | [70] 0.953 | [72] 0.91 | [73] 0.96 | [75] 0.937 | [76] 0.919 | [79] 0.953 | [83] 0.969 | [85] 0.961 | [86] 0.957 | [87] 0.965 | [88] 0.944 | [89] 0.946

CN1C(=O)CCC1c1cccnc1 (centres undefined)
inactive: [1] 1.02 | [2] 1.02 | [6] 1 | [8] 1.01 | [11] 0.999 | [13] 1.01 | [14] 1.02 | [16] 1.01

O=C1CSC(c2cccnc2)N1c1ccc(Cl)cc1 (centres undefined)
active: locus YLR039C, strain RIC1, hits give low values 0.723 | locus YLR262C, strain YPT6, hits give low values 0.677
inactive: [1] 1 | locus YBR229C, strain ROT2, hits give low values 0.997 | [27] 0.978 | [4] 0.997 | locus YEL061C, strain CIN8, hits give low values 0.977 | [7] 1 | [17] 0.984 | [45] 1.12 | locus YHR087W, strain rtc3, hits give low values 0.98 | locus YJR043C, strain POL32, hits give low values 0.983 | [8] 1 | locus YKL190W, strain CNB1, hits give low values 0.997 | locus YLR058C, strain SHM2 (second series), hits give low values 1.01 | locus YLR085C, strain ARP6, hits give low values 1 | locus YML094W, strain GIM5, hits give low values 0.957 | locus YMR219W, strain ESC1, hits give low values 0.992 | [18] 1.04 | [9] 1.01 | [10] 1.01 | locus YNL298W, strain CLA4 (second series), hits give low values 1 | [19] 0.995 | locus YNR030W, strain Alg12, hits give low values 0.994 | [15] 0.986 | [16] 1.04 | locus YPR135W, strain CTF4, hits give low values 1.05
